Results reported in PubChem BioAssay (NCI).
This is part of a sample that, as a whole, favours compounds with a hit. Of some 79,000 tested, about 15% had one in any assay. A number with no mark means an inactive call. Calls of active or inactive are those of the source. Cut-off read from the data, not from the text of the source: active = growth inhibition above about 70%; inactive = the rest. Where a SMILES comes first, the peptide text is derived from it. [ ]: non-standard residue; d: D form. The star is where a group is joined. Cbz = O=C(OCc1ccccc1)*; Nva = CCC[CH](N)C(=O)O

experiment: NCI Yeast Anticancer Drug Screen. Data for the mec2-1 strain (AID 157); conditions: S. cerevisiae mec2-1 strain, at 50.0 µM, stronger effect = higher value
Experimental: Growth inhibition of yeast strains with defined genetic alterations is measured as a screen for potential anti-cancer activity. Selected strains with alterations in DNA damage repair or cell cycle control were exposed to compounds and growth inhibition was measured relative to vehicle treated controls. The strain used in this assay is mec2-1

SMILES	growth inhibition
COC(=O)C1(NC(=O)C2(N3C(=O)c4ccccc4C3=O)CCCC2)CCCC1	-0.95%
Cc1ccc(NC(=O)C(=O)Cc2cc[n+]([O-])cc2)cc1	-1.5%
NCCCNCCS	1.5%
CCCOC(=O)CCBr	10.1%
C=C(CCCC(C)OC(C)OCC)[Si](C)(C)C (stereo not given)	-52%
Cc1ccccc1NC(=O)C(=O)C(C#N)c1ccc(Cl)cc1Cl (stereo not given)	6%
Cc1n[nH]c(=O)n1N1C(=O)c2ccccc2C1=O	-10.1%
Cc1nc(Nc2ccc(Cl)c(Cl)c2)sc1C(/C=C/c1ccc2c(c1)OCO2)=N/Nc1ccc([N+](=O)[O-])cc1[N+](=O)[O-]	-14.3%
O=S(=O)(Nc1nc2ccccc2nc1N1CCCCCC1)c1ccccc1	-8.35%
COC(=O)[C@]12CCC(C)(C)C[C@H]1C1=CC[C@@H]3[C@@]4(C)CC[C@H](OC5OC(CO)C(O)C(O)C5OC5OC(CO)C(O)C(O)C5O)C(C)(C)[C@@H]4CC[C@@]3(C)[C@]1(C)CC2 (stereo not given in full)	90.8% (active)
c1ccc2c(-c3nn[nH]n3)nccc2c1	-16.2%
COc1cc(C2NCCC(c3ccccc3)(c3ccccc3)N2)cc(OC)c1OC (stereo not given)	-4.65%
CCOC(=O)C(C#N)C1(C(C#N)C(=O)OCC)C(=O)Nc2ccccc21 (stereo not given)	14.6%
CC(C)NC(=O)OCc1c(COC(=O)NC(C)C)c(S(=O)c2ccccc2)n2c1CCC2 (stereo not given)	5.3%
CCOC(=O)c1c(N)n(-c2ccccc2)c(=S)n(-c2ccccc2)c1=O	-24.4%
Cc1nc2ccccc2n1CCC(N)=O	-2.1%
O=C(Nc1c(O)[nH][nH]c1=O)c1ccccc1	-0.05%
CSc1ccc(NC(=O)Nc2ccc(Cl)cc2[N+](=O)[O-])cc1	40.5%
Nc1ccnn2c(-c3ccccc3)nnc12	1.85%
O=C(N/N=C/c1cc(-c2ccccc2Cl)c(-c2ccccc2Cl)o1)c1ccncc1	23.6%

SMILES	growth inhibition
FC(F)(F)c1ccc2c(c1)N(CCCN1CCN(CCN3CCCCC3)CC1)c1ccccc1S2	46%
O=C(OC1CC2CCC23CCC13)c1ccccc1 (stereo not given)	6.1%
CC(=Nc1ccc(Cl)cc1)c1ccncc1	-14.5%
CCCCCCCCC(=O)Nc1nc2nc[nH]c2c(=O)[nH]1	-33.2%
CCCCNC(=O)c1cccc(OC)c1OC	-1.55%
COC(=O)C(NC(=O)C(=O)NC(C(=O)OC)C(C)(C)S)C(C)(C)S (stereo not given)	-9.1%
Cc1cc2c(=O)c3ccccc3oc2c(C(=O)O)c1C	-6.25%
CC1=C(C(=O)Nc2ccccc2C)C(c2ccccc2)C(C(=O)Nc2ccccc2C)=C(C)N1	15.2%
CC1CC=C2C=C(Cl)C=CC2(C)C1C (stereo not given)	3.55%
c1ccc(-c2ccccc2-c2ccccc2)cc1	-4.8%
C[C@@]1(NC(=O)Cc2ccccc2)C(=O)N2CCS[C@@]21c1ccccc1	0.8%
Cc1ccc(-c2nnc(NC(=O)Nc3ccc(Cl)cc3)o2)cc1	-1.45%
O=C(NCCSC(=O)Nc1ccccc1)Nc1ccccc1	14.8%
CNc1cccc2c1C(C)C[C@]1(C)C(=O)Nc3ccccc3[C@H]21 (stereo not given in full)	-19.7%
Cc1ccc(NC(=O)C2C(=O)N(c3ccc(C)cc3)C(=O)/C2=N\NC(N)=S)cc1 (stereo not given)	-25.1%
Cc1nn(C)c2c1C(=O)N(C)CC(=O)N2C	-38.9%
CC(C)OC1(c2ccccc2)c2cccc3cccc(c23)C1(O)c1ccccc1 (stereo not given)	-3.6%
CC1OC(C)(Cc2ccccc2)OC1C (stereo not given)	-13.9%
CC(=O)N(C(C)=O)n1c(-c2ccccc2)n[nH]c1=O	-17.9%
CCCC(NC(=O)OCc1ccccc1)C(=O)NC(C(=O)O)C(C)CC (stereo not given) (Cbz-[Nva]-Ile-OH; configuration not given here)	12.4%
